CF NFkB inh: inhibitors of cystic fibrosis induced NF-kB. KKLEB NF-kB-GFP reporter, PAF-induced, GFP fluorescence overnight. inhibition, % at 5 µM. 360,000 tested, 0.86% active. AID 588850;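 active = at least 50% inhibition at 5 µM, scaled per plate between neutral and stimulator controls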;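 note: PAF is a Pseudomonas aeruginosa culture filtrate used as stimulus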
TWEAK-Fn14 inh: inhibitors of TWEAK-Fn14 interaction signaling. inhibition, % at 10 µM. 360,000 tested, 2% active. TWEAK-stimulated Fn14 reporter cells, luciferase luminescence, 8 h. AID 1159606; in the data active = inhibition above about 50%
EWS-Fli inh: blocks EWS/Fli oncoprotein-driven transcription | 350,000 tested, 0.67% active | AID 651661 | A673 NR0B1-luciferase reporter, viability-normalised | inhibition, % at 12.6 µM;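 active = mean inhibition of at least 50% after viability correction, with every replicate also passing that limit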;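 note: firefly luciferase signal divided by Alamar Blue viability fluorescence both relative to DMSO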
LGR2 antag: inhibitors of bursicon-induced Drosophila LGR2 receptor cAMP signaling; 380,000 tested, 0.35% active; inhibition, % at 9.99 µM; HEK293 LGR2, CRE-luciferase, bursicon-stimulated, 4 h;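 active = drop in luminescence signal, shown as inhibition above about 50% in the replicate tests, limit read from the data, passing the limit was not always enough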;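 note: agonist challenge used bursicon conditioned medium at about half maximal strength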
TROY signal inh: blocks TROY-dependent signaling in reporter cells; 360,000 tested, 0.98% active; inhibition, % at 10 µM; Q293 LMP1-TROYcd NF-kB luciferase reporter, 4 h;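 active = compounds whose plate-normalised and pattern-corrected inhibition of the luciferase reporter signal at the single screening dose is 50% or more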
KKLEB tox: CF airway cell cytotoxicity counter-screen; KKLEB CF airway cells viability, ATPlite luminescence, overnight; stronger effect = lower value; cells stimulated with P. aeruginosa culture filtrate; activity change (cytotoxicity), % at 5 µM; 360,000 tested, 0.36% active; AID 602141;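 active = corrected activity change at or below -50% at 5 µM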
DNA binding: small molecule DNA binding by fluorescence polarization; shares compounds with EWS-Fli inh; salmon sperm DNA acridine orange fluorescence polarization; AC35, µM (highest dose often 68 µM); 640 tested, 2% active; AID 720586;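 active = fitted curve reaches a 35% signal fall AC35 below twice the sample's top valid tested dose, actives reach about 48 µM in these data; inactive = the rest, including activity in the rising direction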;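 note: lower polarization ratio signals compound binding to DNA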
Large screens that a line does not name were inactive (follow-up assays come after a bar, where shown). Compounds with a hit are over-represented: about 2.6% of the library has one in this group of screens.

O=C(C1CCOCC1)N1CC(=O)N2[C@H](CO)[C@@H](c3ccc(C#CC4CCCC4)cc3)[C@@H]2C1	none (no result: CF NFkB inh, TWEAK-Fn14 inh, TROY signal inh, KKLEB tox)
CSc1nnnn1-c1ccc(Cl)cc1	none
C[C@H](CO)N1C[C@H](C)[C@@H](CN(C)C(=O)c2ccccc2F)Oc2ncc(-c3cncnc3)cc2C1=O	none (no result: CF NFkB inh, TWEAK-Fn14 inh, TROY signal inh, KKLEB tox)
COc1ccc(-c2ccc3c(c2)[C@H]2[C@H](CCN2S(=O)(=O)c2ccc(OC)cc2)[C@@H](CO)N3C)cc1	EWS-Fli inh 55 (no result: CF NFkB inh, TWEAK-Fn14 inh, TROY signal inh, KKLEB tox) | DNA binding inactive
CCC(CO)Oc1cc(NCc2ccc(O)cc2)c2ncn(C(C)C)c2c1 (stereo unspecified)	none
CN(C)c1ccc(N=Nc2ccc(C(=O)O)cc2)cc1	TWEAK-Fn14 inh 98, EWS-Fli inh 65 | DNA binding inactive
COc1cc(C(=O)N2CCC(N3CCN(C)CC3)CC2)ccc1Nc1ncc2c(n1)N(C)c1ccccc1C(=O)N2C	EWS-Fli inh 59.3 (no result: CF NFkB inh, TWEAK-Fn14 inh, TROY signal inh, KKLEB tox) | DNA binding inactive
C[C@@H]1CN([C@H](C)CO)C(=O)c2cc(NS(C)(=O)=O)ccc2O[C@@H]1CN(C)C(=O)Nc1ccccc1	none (no result: CF NFkB inh, TWEAK-Fn14 inh, TROY signal inh, KKLEB tox)
CC1=CC(C)(C)N(S(=O)(=O)c2ccc(F)cc2)c2ccccc21	none
CC(C)(C)c1ccc(Oc2ccc(NC(=O)C3CC=CCC3C(=O)O)cc2)cc1 (stereo unspecified)	EWS-Fli inh 70, TROY signal inh 76 | DNA binding inactive
CN(C)c1ccc2c(c1)[C@@H]1C[C@@H](CC(=O)NCc3ccc(Oc4ccccc4)cc3)O[C@H](CO)[C@@H]1O2	EWS-Fli inh 52 (no result: CF NFkB inh, TWEAK-Fn14 inh, LGR2 antag, TROY signal inh, KKLEB tox) | DNA binding inactive
CCOc1cc(N2CCC(O)CC2)ccc1Nc1ncc2c(n1)N(C)c1ccccc1C(=O)N2C	EWS-Fli inh 54.7 (no result: CF NFkB inh, TWEAK-Fn14 inh, TROY signal inh, KKLEB tox) | DNA binding inactive
O=C(NC(c1ccc(F)cc1)c1ccc2ccccc2n1)C1CCN(Cc2cccc(C(F)(F)F)c2)CC1 (stereo unspecified)	EWS-Fli inh 58.0 | DNA binding inactive
Cc1ccc(S(=O)(=O)N(C)C[C@@H]2Oc3cc(C#Cc4ccncc4)ccc3S(=O)(=O)N([C@@H](C)CO)C[C@H]2C)cc1	EWS-Fli inh 52.5 (no result: CF NFkB inh, TWEAK-Fn14 inh, LGR2 antag, TROY signal inh, KKLEB tox) | DNA binding inactive
CC(C)(C)c1ccc(/C=N/Nc2ccc(C(=O)O)cc2)cc1	TWEAK-Fn14 inh 92.7, EWS-Fli inh 67.4, LGR2 antag 58.1, TROY signal inh 59.2 | DNA binding inactive
COc1cccc(O)c1CN1CCC(C(=O)Nc2ccc(-c3cccc(C)c3)cc2)CC1	EWS-Fli inh 57.8 | DNA binding inactive
C[C@@H]1CN([C@H](C)CO)C(=O)c2cc(-c3cncnc3)cnc2O[C@@H]1CN(C)C(=O)CN1CCOCC1	none (no result: CF NFkB inh, TWEAK-Fn14 inh, TROY signal inh, KKLEB tox)
C[C@H]1CN([C@@H](C)CO)S(=O)(=O)c2ccc(C#Cc3ccncc3)cc2O[C@@H]1CN(C)S(=O)(=O)c1ccccc1	EWS-Fli inh 53.4 (no result: CF NFkB inh, TWEAK-Fn14 inh, TROY signal inh, KKLEB tox) | DNA binding inactive
Cc1ccc(NC(=O)COC(=O)c2ccc3c(c2)OCO3)cc1S(=O)(=O)N1CCCCC1	EWS-Fli inh 71.9 | DNA binding inactive
Cc1cc(C(=O)CN2C(=O)c3ccccc3S2(=O)=O)c(C)n1C(C)C	TWEAK-Fn14 inh 92.7, EWS-Fli inh 73.0, LGR2 antag 75.8, TROY signal inh 83.7 | DNA binding inactive
COc1ccc(CNc2ncc(-c3ccc(F)cc3)n2C)c2ccccc12	TWEAK-Fn14 inh 58, EWS-Fli inh 82 | DNA binding inactive
O=C(C[C@H]1CC[C@H](NC(=O)CN2CCOCC2)[C@@H](CO)O1)NCc1cccc(F)c1	none (no result: CF NFkB inh, TWEAK-Fn14 inh, TROY signal inh, KKLEB tox)
O=C(C[C@H]1C[C@H]2c3cc(NS(=O)(=O)c4ccc(F)cc4)ccc3O[C@H]2[C@H](CO)O1)NCc1ccc(Oc2ccccc2)cc1	EWS-Fli inh 54 (no result: CF NFkB inh, TWEAK-Fn14 inh, TROY signal inh, KKLEB tox) | DNA binding inactive
CCCC(=O)NC(c1cccs1)c1cc([N+](=O)[O-])c2cccnc2c1O (stereo unspecified)	none
CCCNC(=O)[C@@H]1[C@@H](CO)[C@@H]2Cn3c(ccc(-c4ccccc4)c3=O)[C@H]1N2C(=O)CC	EWS-Fli inh 54.9 (no result: CF NFkB inh, TWEAK-Fn14 inh, TROY signal inh, KKLEB tox) | DNA binding inactive
O=c1c2cc(Br)ccc2[nH]c(=S)n1Cc1ccccc1	none
C[C@@H]1CN([C@@H](C)CO)C(=O)Cc2cc(N(C)C)ccc2O[C@H]1CN(C)Cc1ccc(C(=O)Nc2ccccc2N)cc1	EWS-Fli inh 59.6 (no result: CF NFkB inh, TWEAK-Fn14 inh, TROY signal inh, KKLEB tox) | DNA binding inactive
COc1ccc2cc3cc(C(=O)NCCCN4CCc5ccccc5C4)sc3nc2c1	none
CC1Cc2ccccc2N1C(=S)NC(=O)c1ccco1 (stereo unspecified)	none

High-throughput results deposited in PubChem BioAssay by several laboratories.
